Inconclusive results are not listed. Where a call stands in place of a potency, no number is given. Activity calls are given as the source filed them. Unless noted, calls come from the whole dose curve; as a rule, active = well fitted curve in the direction sought with a large enough effect; inconclusive = small, poorly fitted or top-dose-only effect, or another doubt; inactive = no such curve, though single readings can be large; an effect the other way counts as inactive or inconclusive.
Key:
[1] = Quantitative high throughput screen for delayed death inhibitors of the malarial parasite plastid, 96 hour incubation (AID 488745); conditions: Plasmodium falciparum growth; note: potency is the fitted concentration of half-maximal effect; nearly all actives have a fitted effect of over 70% in size
How it was run: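 Luciferase-expressing P. falciparum in erythrocytes (2% hematocrit, 0.1% parasitemia) incubated with compound for 96 h at 37 C, 5% CO2, in RPMI 1640 with 0.5% Albumax. Growth inhibition read as decreased luminescence.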

[2] = Quantitative high throughput screen for delayed death inhibitors of the malarial parasite plastid, 48 hour incubation (AID 488752); conditions: Plasmodium falciparum growth; note: potency is the fitted concentration of half-maximal effect; nearly all actives have a fitted effect of over 65% in size
How it was run: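 Erythrocytes infected with firefly luciferase-expressing P. falciparum (2% hematocrit, 0.1% parasitemia) cultured with compound for 48 h at 37 C, 5% CO2, in RPMI 1640/0.5% Albumax. Growth inhibition read as loss of luminescence.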

[3] = target: M-phase phosphoprotein 8 (Homo sapiens) (UniProt Q99549); assay: qHTS Validation Assay for Inhibitors for MPP8 Chromodomain Interactions with Methylated Histone Tails (AID 488949); conditions: AlphaScreen MPP8 binding to H3K9me3 peptide; series mostly up to 114 µM;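 note: AlphaScreen signal from MPP8 chromodomain bound to biotinylated H3K9me3 peptide; top concentration of the series differs between compounds; nearly all actives have a fitted effect of over 55% in size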
How it was run: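 MPP8 (50 nM) was preincubated with biotinylated H3(1-18)K9me3 peptide (50 nM) in PBS pH 7.4, 0.01% Tween-20 for 30 min at room temperature, then with compounds for 30 min; binding was detected by AlphaScreen.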

[4] = target: DNA polymerase III PolC-type (Bacillus subtilis (strain 168)) (UniProt P13267); assay: qHTS Validation Assay for the Inhibitors of DNA Replication in Gram-Positive Bacteria (AID 485295); conditions: Gram-positive bacterial DNA replication assay; series mostly up to 57.1 µM;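 note: PicoGreen fluorescence of double-stranded DNA made on primed circular M13 template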
How it was run: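 Reconstituted B. subtilis holoenzyme (Pol III, beta clamp, SSB, primase) was preincubated with compound at room temperature, then given single-stranded circular M13Gori plus dNTPs and NTPs. EDTA-containing PicoGreen stopped the reaction, and dsDNA product was read by fluorescence.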

[5] = target: Tumor susceptibility gene 101 protein (Homo sapiens) (UniProt Q99816); assay: qHTS Validation Assay for Iinhibitors of HIV-1 Budding by Blocking the Interaction of PTAP/TSG101 (AID 485342; calls by dose curve); conditions: TSG101-PTAP binding, fluorescence polarization, 4-point titration; series mostly up to 115 µM
How it was run: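 Tsg101 binding domain (10 uM final) in pH 7.5 HEPES/NaCl/Tween 20/EDTA/TCEP buffer was mixed with pin-transferred compounds, then FITC-labeled PTAP peptide (50 nM final) was added; after 20 min at r.t., fluorescence polarization was read.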

[6] = target: Beta-2 adrenergic receptor (Homo sapiens) (UniProt P07550); assay: qHTS validation assay of beta-arrestin-biased ligands of beta2-adrenergic receptor (AID 485366); conditions: cell-based beta-arrestin recruitment to ADRB2, qHTS; series mostly up to 46.1 µM
How it was run: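 Arrestin-recruitment (Tango) reporter: ligand-bound beta2-AR recruits beta-arrestin, releasing tTA, which upregulates luciferase. Titrations of up to 46 microM incubated 18 hr at 37 degrees C before luminescent readout.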

[7] = target: ATP-dependent 6-phosphofructokinase (Trypanosoma brucei brucei) (UniProt O15648); assay: qHTS Validation Assay to Find Inhibitors of T. brucei phosphofructokinase (AID 485368); conditions: T. brucei PFK enzyme assay, qHTS 7-point titration; at 57.5 µM (top of the series)
How it was run: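 Steps: substrate mix (0.5 mM F6P, 0.1 mM ATP, MgCl2, TEA pH 8.0); compound; 1.25 nM T. brucei PFK; 45 min RT; ATP depletion 10 min; ADP-to-ATP detection 10 min; luminescence read; curve fitting and classification.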

[8] = target: Thioredoxin reductase 1, cytoplasmic (Rattus norvegicus) (UniProt O89049); assay: qHTS Assay for Substrates of Mammalian Selenoprotein Thioredoxin Reductase 1 (TrxR1) (AID 488772); conditions: purified TrxR1, NADPH consumption substrate assay; series mostly up to 57.1 µM;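 note: NADPH fluorescence in the first read after selenite addition and not the 8 min delta; a drop in NADPH fluorescence below the no-compound background marks a TrxR1 substrate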
Text: The selenoprotein thioredoxin reductase (TrxR; EC 1.8.1.9) is a FAD containing homodimeric pyridine nucleotide-disulfide oxidoreductase with many cellular roles. Together with NADPH and its prime substrate thioredoxin (Trx), the enzyme forms the core of the Trx system. The mammalian Trx system exerts a wide spectrum of functions including redox regulation, antioxidant defense, regulation of transcription factors as well as support of cell growth and replication. Many of these functions involve the reduction of Trx, which may subsequently reduce a number of different substrates including ribonucleotide reductase, peroxiredoxins or NFkB. […]
This BioAssay is a validation of an NADPH fluorescence-based, dual-purpose qHTS rTrxR1 assay designed to find potential inhibitors and substrates of rTrxR1. […]
Assay protocol: 2 uL of reagents (buffer in column 4 as negative control and 90 nM rTrxR1 in columns 1-3 and 5-48) were dispensed into Greiner black solid-bottom 1,536-well assay plates, followed by 1 uL of NADPH (400 uM final concentration) to each well. […] The plate was immediately transferred to a ViewLux high-throughput CCD imager (PerkinElmer), wherein kinetic measurements of NADPH fluorescence (Ex 340 nm, Em 450 nm) were acquired (8 minute kinetic read, see Table 1). […]

[9] = target: Thioredoxin reductase 1, cytoplasmic (Rattus norvegicus) (UniProt O89049); assay: qHTS Assay for Inhibitors of Mammalian Selenoprotein Thioredoxin Reductase 1 (TrxR1) (AID 488773); conditions: purified TrxR1 enzyme activity; series mostly up to 57.1 µM;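 note: drop in NADPH fluorescence over an 8 min run after selenite addition; nearly all actives have a fitted effect of over 40% in size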
How it was run: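 Steps: enzyme (90 nM) plus NADPH (400 uM final), 5 min at ~22 deg C; compound added, 15 min; selenite (400 uM final) added; fluorescence followed for 8 min. Concentration-response curves derived from the normalized delta values.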

[10] = target: Flap endonuclease 1 (Homo sapiens) (UniProt P39748); assay: qHTS Validation Assay for the Inhibitors of Human Flap endonuclease 1 (FEN1) (AID 488816); conditions: FEN1 nuclease activity, fluorogenic DNA substrate; series mostly up to 57.1 µM
How it was run: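 Readings taken at 0 and 15 min after starting the reaction with 50 nM (final) substrate supplied the signal. Compounds had first sat with 10 nM FEN1 reagent for 15 min at room temperature. Values come from Hill-equation concentration-response fits.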

Chain of M-phase phosphoprotein 8 (Homo sapiens) (Q99549 whole entry, looked up): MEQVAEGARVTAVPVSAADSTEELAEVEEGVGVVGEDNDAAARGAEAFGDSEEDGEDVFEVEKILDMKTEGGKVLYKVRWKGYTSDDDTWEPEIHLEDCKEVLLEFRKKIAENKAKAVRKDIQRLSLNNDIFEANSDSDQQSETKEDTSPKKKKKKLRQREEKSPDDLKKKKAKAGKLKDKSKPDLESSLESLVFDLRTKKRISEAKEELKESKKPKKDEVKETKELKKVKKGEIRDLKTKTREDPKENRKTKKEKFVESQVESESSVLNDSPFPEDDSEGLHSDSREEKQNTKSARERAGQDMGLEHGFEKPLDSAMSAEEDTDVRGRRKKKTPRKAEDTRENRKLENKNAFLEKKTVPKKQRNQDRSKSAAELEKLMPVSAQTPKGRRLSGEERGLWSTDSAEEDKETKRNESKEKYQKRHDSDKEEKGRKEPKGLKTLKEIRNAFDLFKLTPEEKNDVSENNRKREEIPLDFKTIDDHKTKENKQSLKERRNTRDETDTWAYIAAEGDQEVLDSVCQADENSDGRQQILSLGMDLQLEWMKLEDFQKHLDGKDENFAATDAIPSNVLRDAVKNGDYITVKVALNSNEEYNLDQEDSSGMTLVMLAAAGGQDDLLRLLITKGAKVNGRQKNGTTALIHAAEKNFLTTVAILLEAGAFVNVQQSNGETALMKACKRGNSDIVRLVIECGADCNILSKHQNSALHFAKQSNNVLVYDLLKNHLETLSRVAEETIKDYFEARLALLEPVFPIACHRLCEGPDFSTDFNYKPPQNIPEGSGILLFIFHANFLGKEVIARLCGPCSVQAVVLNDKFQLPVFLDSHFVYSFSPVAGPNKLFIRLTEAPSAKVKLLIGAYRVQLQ
Chain of Thioredoxin reductase 1, cytoplasmic (Rattus norvegicus) (O89049 whole entry, looked up): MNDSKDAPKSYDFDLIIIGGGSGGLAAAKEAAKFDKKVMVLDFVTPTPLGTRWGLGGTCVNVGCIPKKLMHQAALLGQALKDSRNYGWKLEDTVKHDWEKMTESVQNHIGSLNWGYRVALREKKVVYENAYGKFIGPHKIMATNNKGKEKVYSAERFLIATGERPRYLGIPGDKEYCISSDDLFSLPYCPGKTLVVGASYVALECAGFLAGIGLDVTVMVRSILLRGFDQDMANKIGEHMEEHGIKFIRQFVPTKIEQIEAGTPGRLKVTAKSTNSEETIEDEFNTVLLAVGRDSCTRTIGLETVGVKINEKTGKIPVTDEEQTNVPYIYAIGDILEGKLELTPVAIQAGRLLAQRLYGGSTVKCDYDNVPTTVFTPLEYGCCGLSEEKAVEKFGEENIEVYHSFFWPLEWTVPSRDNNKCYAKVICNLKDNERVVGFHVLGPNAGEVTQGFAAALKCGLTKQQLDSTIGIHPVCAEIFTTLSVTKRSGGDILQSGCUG
Chain of Beta-2 adrenergic receptor (Homo sapiens) (P07550 whole entry, looked up): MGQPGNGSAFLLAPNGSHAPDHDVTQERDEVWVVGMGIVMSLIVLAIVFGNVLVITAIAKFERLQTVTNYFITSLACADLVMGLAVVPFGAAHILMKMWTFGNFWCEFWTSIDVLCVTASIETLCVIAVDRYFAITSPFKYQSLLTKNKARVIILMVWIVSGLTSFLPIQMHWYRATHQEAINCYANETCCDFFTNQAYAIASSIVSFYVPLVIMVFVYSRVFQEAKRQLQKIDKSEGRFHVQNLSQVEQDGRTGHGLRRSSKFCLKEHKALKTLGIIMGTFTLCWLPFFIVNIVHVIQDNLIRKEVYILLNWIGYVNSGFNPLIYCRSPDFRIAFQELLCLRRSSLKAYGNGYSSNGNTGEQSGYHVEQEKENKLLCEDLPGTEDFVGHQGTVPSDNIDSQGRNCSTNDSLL
Chain of Flap endonuclease 1 (Homo sapiens) (P39748 whole entry, looked up): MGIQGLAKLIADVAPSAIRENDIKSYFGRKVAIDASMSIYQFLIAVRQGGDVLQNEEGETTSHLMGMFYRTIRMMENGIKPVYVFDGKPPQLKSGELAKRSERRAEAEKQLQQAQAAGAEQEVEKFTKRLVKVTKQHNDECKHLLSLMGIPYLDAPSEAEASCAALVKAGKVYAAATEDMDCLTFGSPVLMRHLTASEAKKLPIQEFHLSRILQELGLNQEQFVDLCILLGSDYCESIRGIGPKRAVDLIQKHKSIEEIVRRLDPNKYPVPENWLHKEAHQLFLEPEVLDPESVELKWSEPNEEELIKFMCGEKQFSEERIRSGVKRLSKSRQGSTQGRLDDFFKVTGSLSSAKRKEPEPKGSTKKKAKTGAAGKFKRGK
Chain of ATP-dependent 6-phosphofructokinase (Trypanosoma brucei brucei) (O15648 whole entry, looked up): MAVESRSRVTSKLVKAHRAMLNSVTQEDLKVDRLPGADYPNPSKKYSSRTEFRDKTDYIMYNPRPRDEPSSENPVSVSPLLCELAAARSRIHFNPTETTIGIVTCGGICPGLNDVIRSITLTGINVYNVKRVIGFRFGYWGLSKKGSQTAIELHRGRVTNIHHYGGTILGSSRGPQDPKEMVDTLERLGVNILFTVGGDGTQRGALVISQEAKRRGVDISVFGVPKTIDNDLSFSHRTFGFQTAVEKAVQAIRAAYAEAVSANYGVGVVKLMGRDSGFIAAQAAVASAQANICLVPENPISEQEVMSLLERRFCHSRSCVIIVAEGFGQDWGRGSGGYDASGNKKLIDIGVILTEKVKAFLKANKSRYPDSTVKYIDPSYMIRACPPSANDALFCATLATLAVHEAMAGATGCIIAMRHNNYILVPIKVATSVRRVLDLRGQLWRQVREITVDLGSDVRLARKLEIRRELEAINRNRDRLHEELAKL
Chain of Tumor susceptibility gene 101 protein (Homo sapiens) (Q99816 whole entry, looked up, the tested form may be a part): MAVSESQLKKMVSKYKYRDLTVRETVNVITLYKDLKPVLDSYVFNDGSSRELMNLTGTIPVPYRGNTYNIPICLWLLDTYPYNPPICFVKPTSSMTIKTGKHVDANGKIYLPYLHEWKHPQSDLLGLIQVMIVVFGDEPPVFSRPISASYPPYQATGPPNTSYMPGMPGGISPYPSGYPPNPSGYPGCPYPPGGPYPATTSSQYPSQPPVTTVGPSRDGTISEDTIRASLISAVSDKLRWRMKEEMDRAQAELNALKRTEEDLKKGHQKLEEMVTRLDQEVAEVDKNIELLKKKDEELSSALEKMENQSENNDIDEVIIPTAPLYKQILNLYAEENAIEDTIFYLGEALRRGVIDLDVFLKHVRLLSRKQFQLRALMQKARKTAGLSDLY
Chain of DNA polymerase III PolC-type (Bacillus subtilis (strain 168)) (P13267 whole entry, looked up): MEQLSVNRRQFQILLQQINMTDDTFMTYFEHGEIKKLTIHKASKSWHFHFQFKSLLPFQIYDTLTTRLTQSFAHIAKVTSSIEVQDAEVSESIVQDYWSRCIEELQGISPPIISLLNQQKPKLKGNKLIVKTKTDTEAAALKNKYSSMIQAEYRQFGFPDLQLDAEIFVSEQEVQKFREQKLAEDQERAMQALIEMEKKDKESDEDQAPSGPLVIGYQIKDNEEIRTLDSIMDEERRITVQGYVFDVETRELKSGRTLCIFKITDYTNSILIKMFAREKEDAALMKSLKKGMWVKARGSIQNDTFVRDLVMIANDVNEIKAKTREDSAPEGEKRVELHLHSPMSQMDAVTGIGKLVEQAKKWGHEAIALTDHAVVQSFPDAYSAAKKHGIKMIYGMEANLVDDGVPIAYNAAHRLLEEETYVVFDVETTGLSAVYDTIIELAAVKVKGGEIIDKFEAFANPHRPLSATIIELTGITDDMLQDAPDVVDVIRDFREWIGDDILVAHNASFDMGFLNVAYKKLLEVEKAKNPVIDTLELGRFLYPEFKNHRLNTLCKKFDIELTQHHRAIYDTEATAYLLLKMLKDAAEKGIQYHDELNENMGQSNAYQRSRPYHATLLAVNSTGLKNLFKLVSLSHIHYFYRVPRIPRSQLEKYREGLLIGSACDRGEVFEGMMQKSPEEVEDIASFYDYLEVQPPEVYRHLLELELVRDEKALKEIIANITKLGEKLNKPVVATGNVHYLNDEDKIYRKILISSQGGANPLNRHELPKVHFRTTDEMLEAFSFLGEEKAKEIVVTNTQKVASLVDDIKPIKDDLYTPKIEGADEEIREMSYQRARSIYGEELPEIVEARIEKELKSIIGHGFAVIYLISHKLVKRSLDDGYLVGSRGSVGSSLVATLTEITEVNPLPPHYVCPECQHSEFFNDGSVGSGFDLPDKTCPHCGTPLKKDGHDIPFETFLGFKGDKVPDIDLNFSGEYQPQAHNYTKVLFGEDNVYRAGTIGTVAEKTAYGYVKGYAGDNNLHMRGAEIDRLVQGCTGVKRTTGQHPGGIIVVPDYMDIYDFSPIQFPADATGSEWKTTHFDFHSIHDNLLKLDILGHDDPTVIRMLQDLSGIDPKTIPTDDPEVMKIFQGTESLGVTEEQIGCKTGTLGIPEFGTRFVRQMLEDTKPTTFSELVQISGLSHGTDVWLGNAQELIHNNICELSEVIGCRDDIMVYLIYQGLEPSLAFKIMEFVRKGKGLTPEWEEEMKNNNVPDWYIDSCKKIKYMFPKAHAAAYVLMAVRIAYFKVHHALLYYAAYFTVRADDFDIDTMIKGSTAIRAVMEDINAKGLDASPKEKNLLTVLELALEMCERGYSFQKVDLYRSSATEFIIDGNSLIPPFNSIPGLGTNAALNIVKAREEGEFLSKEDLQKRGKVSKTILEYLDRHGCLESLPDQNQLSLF

Structure (SMILES)	Potency [1]	Potency [2]	outcome [3]	outcome [4]	outcome [5]	outcome [6]	outcome [7]	outcome [8]	outcome [9]	outcome [10]
CC[C@H](CO)Nc1nc(NCc2ccccc2)c2ncn(C(C)C)c2n1	1040 nM (active)	4650 nM (active)	inactive	–	–	–	–	–	–	–
O=c1c2ccccc2nc2n1CCc1c-2[nH]c2ccccc12	–	–	inactive	inactive	inactive	inactive	inactive	inactive	inactive	inactive
